Among the data in PubChem BioAssay (NCI) are growth values, retold here.

Among the test systems are SK-MEL-2 melanoma; EKVX NSCLC; SN12C renal; UO-31 renal; TK-10 renal; ACHN renal; A498 renal; CCRF-CEM leukemia; MOLT-4 leukemia; RPMI-8226 leukemia; OVCAR-8 ovarian; OVCAR-5 ovarian; OVCAR-4 ovarian; SK-OV-3 ovarian; OVCAR-3 ovarian; HS 578T breast; NCI/ADR-RES ovarian; SR leukemia; IGROV1 ovarian; CAKI-1 renal.
Experiment in all cases: NCI-60 one-dose screen, 48 h (100 = growth as untreated, 0 = no growth, -100 = all killed)
Common to all, as to conditions: 10 µM unless noted

The panel holds about 83,000 compounds, 20% with a hit somewhere; the sample as a whole holds those more often.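 The endpoint reported here, percent growth, reads 100 for growth as untreated, 0 for no net growth and -100 for all cells dead.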 A number with no mark means an inactive call. The source made the active and inactive calls. Rule for the calls: active = growth percent below 10; inactive = the rest.

For `Cc1cc(C)cc(OCC(=O)O)c1`, the growth in the test on SK-MEL-2 melanoma is 91.4%; with EKVX NSCLC it was 101%; in the test with SN12C renal it was 99.1%; in the test on UO-31 renal, 86.9%; in the test with TK-10 renal, 97.8%; in the test on ACHN renal it was 98.6%. The growth in the test with A498 renal was 105%; in the test on CCRF-CEM leukemia it was 132%; in the test with MOLT-4 leukemia, 124%; with RPMI-8226 leukemia, 108%; in the test on OVCAR-8 ovarian it was 100%; in the test with OVCAR-5 ovarian, 94.6%. The growth is 113% in the test on OVCAR-4 ovarian; 101% in the test with SK-OV-3 ovarian; 124% in the test on OVCAR-3 ovarian; 105% in the test with HS 578T breast; 105% in the test with NCI/ADR-RES ovarian.
As for `CC(=O)[C@@]1(O)CC[C@H]2[C@@H]3CC[C@@H]4CC(=O)CC[C@]4(C)[C@H]3[C@@H](O)C[C@@]21C`, the growth in the test on SK-MEL-2 melanoma is 99.7%; in the test with EKVX NSCLC it was 88.9%; in the test on SN12C renal, 95.4%; with UO-31 renal, 91.7%; in the test with TK-10 renal, 97.2%; in the test on ACHN renal it was 101%. In addition, the growth in the test with A498 renal is 88.6%; in the test with CCRF-CEM leukemia, 94.1%; in the test on SR leukemia, 87.9%; in the test with RPMI-8226 leukemia it was 97.9%; in the test on OVCAR-8 ovarian, 101%; in the test with OVCAR-5 ovarian, 91.7%. The growth was 111% in the test with OVCAR-4 ovarian; 82.7% in the test with SK-OV-3 ovarian; 103% in the test on IGROV1 ovarian; 109% with OVCAR-3 ovarian; 101% in the test on HS 578T breast; 103% in the test on NCI/ADR-RES ovarian.
In the case of `CC(=O)Nc1ccc(/C=C2\SC(=S)N(/C=C(\C(C)=O)C(N)=O)C2=O)cc1`, the growth is 87.7% with SK-MEL-2 melanoma; 94.2% in the test with EKVX NSCLC; 95.5% in the test with SN12C renal; 68.4% in the test on UO-31 renal; 97.4% in the test on TK-10 renal; 97.8% in the test on ACHN renal. Also, the growth in the test with A498 renal is 101%; with CCRF-CEM leukemia, 91.1%; with RPMI-8226 leukemia it was 83.9%; with OVCAR-8 ovarian, 92.8%; in the test on OVCAR-5 ovarian, 98.7%; with OVCAR-4 ovarian it was 99.4%. In addition, the growth with SK-OV-3 ovarian was 86.9%; with IGROV1 ovarian, 105%; in the test with OVCAR-3 ovarian it was 105%; in the test on HS 578T breast, 95.7%; in the test on NCI/ADR-RES ovarian, 100%.
As for `CCCCc1ccc2nc(NC(=O)OC)[nH]c2c1`, the growth in the test with SK-MEL-2 melanoma was 44.4%; in the test on EKVX NSCLC, 60.3%; in the test with SN12C renal, 34.5%; with UO-31 renal, 36.1%; in the test on TK-10 renal, 57.6%; in the test with CAKI-1 renal it was 19.5%. The growth in the test on A498 renal is -5.63% (active); in the test with CCRF-CEM leukemia it was -15.5% (active); with MOLT-4 leukemia it was -18.9% (active); in the test with RPMI-8226 leukemia, -26.4% (active); with OVCAR-8 ovarian, 11.6%; with OVCAR-5 ovarian, 23%. Moreover, the growth in the test with OVCAR-4 ovarian is 59.4%; with SK-OV-3 ovarian it was 15.2%; in the test on IGROV1 ovarian, 15.8%; with OVCAR-3 ovarian, -57.8% (active); in the test on HS 578T breast, 8.57% (active); in the test on NCI/ADR-RES ovarian, -1.32% (active).
Regarding `Cc1ccc(S(=O)(=O)Oc2ccc3sc4c(CO)ccc(NCCN(C)C)c4c(=O)c3c2)cc1`, the growth in the test with SK-MEL-2 melanoma is -86.6% [100 µM] (active); in the test on EKVX NSCLC it was -66.7% [100 µM] (active); in the test with SN12C renal, -94.1% [100 µM] (active); in the test on UO-31 renal, -95.6% [100 µM] (active); in the test on TK-10 renal, -91.1% [100 µM] (active); in the test with CAKI-1 renal, -91% [100 µM] (active). In addition, the growth with A498 renal was -71.6% [100 µM] (active); with CCRF-CEM leukemia, -27.9% [100 µM] (active); in the test with MOLT-4 leukemia, -34.6% [100 µM] (active); in the test on SR leukemia it was -38.8% [100 µM] (active); in the test on RPMI-8226 leukemia it was -43.4% [100 µM] (active); in the test on OVCAR-8 ovarian, -73.3% [100 µM] (active). Besides, the growth in the test on OVCAR-5 ovarian is -93.2% [100 µM] (active); in the test with OVCAR-4 ovarian it was -97.9% [100 µM] (active); with SK-OV-3 ovarian it was -85.1% [100 µM] (active); in the test with IGROV1 ovarian, -74.1% [100 µM] (active); in the test with OVCAR-3 ovarian, -79.3% [100 µM] (active); with HS 578T breast, -44.2% [100 µM] (active). Also, in the test on NCI/ADR-RES ovarian, the growth is -58% [100 µM] (active).
With `COc1ccc2c(c1)Nc1ccccc1S2`, the growth in the test on SK-MEL-2 melanoma is 112%; with EKVX NSCLC, 105%; in the test on SN12C renal, 107%; with UO-31 renal, 93%; in the test on TK-10 renal, 107%; in the test on ACHN renal, 114%. Moreover, the growth was 104% in the test with CCRF-CEM leukemia; 106% in the test on MOLT-4 leukemia; 118% in the test on SR leukemia; 95.4% in the test on RPMI-8226 leukemia; 102% in the test on OVCAR-8 ovarian; 106% in the test with OVCAR-5 ovarian. Also, the growth in the test on OVCAR-4 ovarian was 91.4%; in the test with SK-OV-3 ovarian it was 111%; with IGROV1 ovarian, 103%; in the test on OVCAR-3 ovarian, 113%; in the test on NCI/ADR-RES ovarian, 111%.
`CCOC(=O)C(=O)CC(=O)c1ccccc1`: the growth in the test on SK-MEL-2 melanoma was 96.9%; with EKVX NSCLC, 97.4%; in the test with SN12C renal, 100%; in the test on UO-31 renal, 85.3%; in the test with TK-10 renal it was 113%; in the test on CAKI-1 renal, 95.4%. Also, the growth is 114% in the test on CCRF-CEM leukemia; 104% with MOLT-4 leukemia; 79.7% with SR leukemia; 98.4% with RPMI-8226 leukemia; 101% with OVCAR-8 ovarian; 95.1% in the test on OVCAR-5 ovarian. Further, the growth is 104% in the test on OVCAR-4 ovarian; 111% in the test on SK-OV-3 ovarian; 93.3% in the test on IGROV1 ovarian; 106% in the test on OVCAR-3 ovarian; 106% in the test on HS 578T breast; 93.1% with NCI/ADR-RES ovarian.
As to `Nc1ccc(F)cc1F`, the growth was 101% in the test on SK-MEL-2 melanoma; 105% with EKVX NSCLC; 100% with SN12C renal; 98.4% in the test with UO-31 renal; 106% with TK-10 renal; 94.7% with CAKI-1 renal. For the same compound, the growth in the test with A498 renal was 107%; in the test on CCRF-CEM leukemia, 102%; with MOLT-4 leukemia it was 107%; in the test with SR leukemia it was 107%; in the test on RPMI-8226 leukemia, 102%; in the test on OVCAR-8 ovarian, 116%. Moreover, the growth is 96.3% in the test on OVCAR-5 ovarian; 123% in the test with OVCAR-4 ovarian; 116% in the test on SK-OV-3 ovarian; 105% with IGROV1 ovarian; 116% in the test with OVCAR-3 ovarian; 108% in the test on HS 578T breast. For the same compound, the growth in the test with NCI/ADR-RES ovarian is 108%.
`OCC1CCC(O)C(CO)N1` (stereo not given): the growth in the test with SK-MEL-2 melanoma was 129%; with EKVX NSCLC it was 92.3%; with SN12C renal, 103%; in the test with UO-31 renal it was 90.8%; in the test on TK-10 renal, 121%; in the test with ACHN renal it was 100%. The growth was 91.5% in the test on A498 renal; 106% in the test with MOLT-4 leukemia; 101% in the test on SR leukemia; 83.7% in the test with RPMI-8226 leukemia; 112% in the test with OVCAR-8 ovarian; 88.4% in the test with OVCAR-5 ovarian. The growth was 94.6% with OVCAR-4 ovarian; 118% in the test with SK-OV-3 ovarian; 110% in the test on IGROV1 ovarian; 107% in the test on OVCAR-3 ovarian; 118% with NCI/ADR-RES ovarian.
Turning to `CC(C)N(C(=O)c1ccccc1)C(C)C`, the growth with SK-MEL-2 melanoma was 114%; in the test with EKVX NSCLC, 104%; with SN12C renal, 107%; with UO-31 renal, 104%; in the test with TK-10 renal it was 98.2%; in the test on ACHN renal, 108%. Also, the growth in the test with A498 renal is 86.6%; with MOLT-4 leukemia, 111%; in the test with SR leukemia, 110%; in the test on RPMI-8226 leukemia it was 105%; in the test on OVCAR-8 ovarian it was 111%; with OVCAR-5 ovarian, 96.3%. In addition, the growth in the test on OVCAR-4 ovarian was 109%; in the test with SK-OV-3 ovarian it was 114%; in the test with IGROV1 ovarian, 116%; in the test with OVCAR-3 ovarian, 108%; in the test with HS 578T breast it was 108%; in the test with NCI/ADR-RES ovarian, 115%.
In the case of `CN(C)c1ccc2nc3ccc(=[N+](C)C)cc-3oc2c1`, the growth with SK-MEL-2 melanoma is 58.1%; in the test with EKVX NSCLC it was 29.8%; in the test with SN12C renal it was -39.7% (active); in the test with UO-31 renal, 65.1%; in the test on TK-10 renal, 70%; in the test with A498 renal, 94.8%. Moreover, the growth is 4.76% (active) in the test on MOLT-4 leukemia; 60.3% in the test with SR leukemia; 45.6% in the test on RPMI-8226 leukemia; 8.48% (active) in the test with OVCAR-8 ovarian; -12.3% (active) with OVCAR-5 ovarian; -76% (active) in the test on OVCAR-4 ovarian. For the same compound, the growth in the test with SK-OV-3 ovarian was 61.3%; in the test with IGROV1 ovarian, 5.34% (active); in the test with OVCAR-3 ovarian it was -10.6% (active); in the test with HS 578T breast it was 101%; in the test on NCI/ADR-RES ovarian it was 66.3%.
`NNc1ncccn1`: the growth in the test on SK-MEL-2 melanoma is 90.2%; in the test on EKVX NSCLC, 102%; in the test with SN12C renal, 103%; in the test on UO-31 renal, 83.5%; with TK-10 renal it was 92.2%; in the test with CAKI-1 renal, 102%. For the same compound, the growth was 91.7% with A498 renal; 109% with CCRF-CEM leukemia; 110% in the test with MOLT-4 leukemia; 98.2% with SR leukemia; 108% with RPMI-8226 leukemia; 108% in the test with OVCAR-8 ovarian. The growth in the test with OVCAR-5 ovarian was 108%; in the test with OVCAR-4 ovarian it was 101%; with SK-OV-3 ovarian, 105%; in the test on IGROV1 ovarian, 111%; with OVCAR-3 ovarian, 101%; in the test on HS 578T breast, 91.5%. Moreover, in the test on NCI/ADR-RES ovarian, the growth is 104%.
Regarding `CC(=O)OCC1OC(n2cnc3c(=S)nc(N)[nH]c32)C(OC(C)=O)C1OC(C)=O` (stereo not given), the growth in the test on SK-MEL-2 melanoma is 95.2%; in the test on EKVX NSCLC, 83.9%; in the test with SN12C renal, 97.4%; with UO-31 renal, 72.6%; in the test with TK-10 renal, 82.4%; with ACHN renal it was 72.1%. The growth in the test on A498 renal is 105%; in the test on MOLT-4 leukemia, 2.42% (active); in the test with SR leukemia, 12.9%; with OVCAR-8 ovarian, 76.6%; in the test with OVCAR-5 ovarian, 70%; in the test with OVCAR-4 ovarian, 82.5%. Moreover, the growth with IGROV1 ovarian was 96.6%; with OVCAR-3 ovarian, 83.4%; in the test on HS 578T breast it was 77.3%; in the test with NCI/ADR-RES ovarian, 78.4%.
